Compound activity deposited in PubChem by National Center for Advancing Translational Sciences (NCATS).
JMJD2E inh = qHTS Assay for Inhibitors of Human Jumonji Domain Containing 2E (JMJD2E); Lysine-specific demethylase 4E (Homo sapiens), B2RXH2; JMJD2E catalytic domain, FDH-coupled NADH fluorescence (FDH is formaldehyde dehydrogenase); Potency, µM (doses to about 57.1 µM), for inactives: at the top dose activity change, negative = inhibition, actives largely listed as inhibitors; 1.6% of 230,000 active; active means well fitted inhibition curve with a large enough effect, not every such curve was filed as active; inconclusive means small, poorly fitted or top-dose-only effect, or another doubt; inactive means no such curve, though single readings can be large or run the other way;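 further: potency means the concentration at half of the fitted maximal effect; 0% = wells with enzyme and -100% = buffer wells without enzyme; nearly all actives have a fitted effect of over 50% in size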
Target sequence (B2RXH2 1-337 limits assumed): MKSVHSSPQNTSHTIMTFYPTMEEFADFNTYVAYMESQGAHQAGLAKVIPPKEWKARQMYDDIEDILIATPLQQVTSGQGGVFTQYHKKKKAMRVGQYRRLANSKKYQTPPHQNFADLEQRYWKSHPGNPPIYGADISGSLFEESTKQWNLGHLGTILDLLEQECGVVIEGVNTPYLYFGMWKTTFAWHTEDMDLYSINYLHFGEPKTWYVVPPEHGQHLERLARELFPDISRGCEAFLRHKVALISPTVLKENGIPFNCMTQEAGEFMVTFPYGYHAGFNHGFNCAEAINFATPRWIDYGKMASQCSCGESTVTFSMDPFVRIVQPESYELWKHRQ
Coupling enz = qHTS Assay for Inhibitors of Fructose-1,6-bisphosphate Aldolase from Giardia Lamblia: Coupling assay counterscreen. 0.67% of 290,000 active. coupling enzyme system counterscreen, AmpLite Red fluorescence. activity change, negative = inhibition, % at 58.2 µM, hits read low; in the data active means activity change below about -30%; further: on the % scale 0 is the no-effect control and ±100 the full control effect
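First, compound is pin-transferred into glyceraldehyde-3-phosphate coupling-enzyme reagent at 57.5 uM final and held 10 min at RT. Next, substrate, coupling system and AmpLite Red are added. After 20 min RT, fluorescence (525/598 nm) is read.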
TRb-SRC2 inh = qHTS for Inhibitors of the Interaction of Thyroid Hormone Receptor and Steroid Receptor Coregulator 2; Thyroid hormone receptor beta (Homo sapiens), P10828; TRbeta-SRC2 peptide binding, fluorescence polarization; receptor liganded with 1 µM T3; Potency, µM (top dose mostly 106 µM), inactives show at the top dose activity change, negative = inhibition, usual class: inhibitors; 0.065% of 280,000 active;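 further: potency means the concentration at half of the fitted maximal effect; plate controls were bound peptide for no effect and peptide without receptor for full effect; nearly all actives have a fitted effect of over 50% in size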
Target sequence (P10828 whole entry, looked up): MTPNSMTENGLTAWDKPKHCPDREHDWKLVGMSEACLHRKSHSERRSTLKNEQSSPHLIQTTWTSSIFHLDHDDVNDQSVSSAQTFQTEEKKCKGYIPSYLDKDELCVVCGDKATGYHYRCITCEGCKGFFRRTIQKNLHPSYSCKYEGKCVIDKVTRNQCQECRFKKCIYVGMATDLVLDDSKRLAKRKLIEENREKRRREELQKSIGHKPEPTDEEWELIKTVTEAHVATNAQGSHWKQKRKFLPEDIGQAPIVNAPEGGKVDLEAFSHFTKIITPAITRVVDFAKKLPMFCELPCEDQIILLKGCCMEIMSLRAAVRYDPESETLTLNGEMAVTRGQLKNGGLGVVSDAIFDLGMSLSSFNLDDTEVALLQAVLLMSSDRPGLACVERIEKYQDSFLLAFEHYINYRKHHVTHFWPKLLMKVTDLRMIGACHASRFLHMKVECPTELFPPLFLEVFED
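Fluorescence polarization of 20 nM Texas Red SRC2 peptide (20-aa NR interaction domain) bound to 0.6 uM human TRb ligand-binding domain, with 1 uM T3, after 5 hr at ambient temperature; inhibition seen as decreased polarization.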
HTT aggregate = qHTS Multiplex Assay to Identify Dual Action Probes in a Cell Model of Huntington: Aggregate Formation (GFP) | 1.1% of 220,000 active | PC12 HttQ103-GFP aggregates, Acumen cytometry, 40 h | Potency, µM (doses to about 46.1 µM), inactives show at the highest dose activity change, negative = inhibition, hits mostly inhibitors; further: potency means the concentration at half of the fitted maximal effect; on the % scale 0 is the no-effect control and ±100 the full control effect; nearly all actives have a fitted effect of over 60% in size
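Aggregates are detected as GFP objects 1–25 µm with signal 6 STDEV over background in lysates of induced PC12 cells. These carry Huntingtin exon 1 with 103 glutamines fused to GFP under an ecdysone promoter; compounds titrated.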
HTT cytoprotect = qHTS Multiplex Assay to Identify Dual Action Probes in a Cell Model of Huntington: Cytoprotection (ATP); PC12 HTT-Q103 induced, cytoprotection, ATP luminescence, 40 h; 0.14% of 230,000 active; AID 1471, 2008; Potency, µM (doses to about 56.4 µM), for the others: cytoprotection (ATP increase), actives largely listed as activators; further: potency means the concentration at half of the fitted maximal effect; % of control where 0% means no effect; nearly all actives have a fitted effect of over 45% in size
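Cells were plated at 1500 per well in phenol red-free DMEM with 5% equine and 5% calf serum. Tebufenozide (100 nM final) and compounds were added, then ATPlite reagent, and luminescence was read.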
TR SRC2 fluor cs = Total Fluorescence Counterscreen for Inhibitors of the Interaction of Thyroid Hormone Receptor and Steroid Receptor Coregulator 2. TRb/SRC2 Texas Red total fluorescence interference. Potency, µM (series often up to 106 µM), for the others: top-dose fluorescence change, negative = quenching. 0.29% of 280,000 active. AID 1479, 2009; active means well fitted curve in either direction with a large enough effect; inconclusive means small, poorly fitted or top-dose-only effect; further: potency means the concentration at half of the fitted maximal effect; on the % scale 0 is the no-effect control and ±100 the full control effect
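Flags fluorescent or light-absorbing compounds by total fluorescence, S + 2P, at 555 nm excitation and 632 nm emission. Mixture: 20 nM Texas Red SRC2 peptide, 0.6 uM human TRb LBD, 1 uM T3, 5% DMSO; compound exposure 5 h at ambient temperature.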
* = called active by the depositor; u = inconclusive; x = no result shown; [ ] = another dose, or the depositor's remark. A selection: hits, their analogues and other compounds. The true share with any hit is near 2%. Unless noted, the call rests on the fitted dose curve; in most records, active means well fitted curve in the direction sought with a large enough effect; inconclusive means small, poorly fitted or top-dose-only effect, or another doubt; inactive means no such curve, though single readings can be large; an effect the other way counts as inactive or inconclusive.

SMILES | JMJD2E inh | Coupling enz | TRb-SRC2 inh | HTT aggregate | HTT cytoprotect | TR SRC2 fluor cs
CCOc1ccc(NC(=O)CSc2nc(=O)[nH]c3c2CCC3)cc1 | x | x | -4% | x | x | 0%
O=C(NCc1ccc(Cl)cc1)C(=O)Nc1ccc(Br)cc1 | x | x | -5% | x | x | -28%
O=C(O)c1ccc(C(=O)C(=O)c2ccccc2)cc1 | 7% | 17 | 4% | -3%[9.22 µM] | -8%[10 µM] | 4%
CCc1cccc(C)c1N(C(=O)CS(=O)(=O)O)[C@@H](C)COC | x | x | 8%[201 µM] | x | x | -3%[201 µM]
COC(=O)c1cc(CSc2nnc(NC3CCCCC3)s2)oc1C | 6% | 1 | 8% | 28µM* | 7% | 1%
CCOc1ccc(-c2ccc(/C=C3/C(=N)N4C=CSC4=NC3=O)o2)c([N+](=O)[O-])c1 | -10% | -4 | 1% | u | 12%[10 µM] | -20%
Nc1nc2cc(S(=O)(=O)NC3=NCCCCC3)ccc2s1 | -12% | 3 | -1% | -12%[9.22 µM] | 5%[10 µM] | -12%
COc1ccc2[nH]cc(CCNc3ncncc3-c3ccccc3C)c2c1 | x | 0 | x | x | -21% | x
Cc1ccc(C)c(CN2C(=O)c3ccccc3S(=O)(=O)c3ccc(C(=O)N4CCOCC4)cc32)c1 | x | x | -30% | x | x | 2.8µM*[quencher]
CCCCCCCCCCCCCCCCCC#N | x | x | -2%[201 µM] | x | x | 4%[201 µM]
CCOc1ccc(NC(=O)CN2CCCN(Cc3cc(C)ccc3C)S2(=O)=O)cc1 | x | x | 5% | x | x | -2%
COc1ccc(-c2noc(CSc3nnc(-c4ccncc4)n3-c3ccc(C)cc3)n2)cc1 | x | x | 7% | x | x | -19%
O=C(Cc1ccccc1)Nc1c(C(=O)N2CCN(c3ccc(F)cc3)CC2)oc2ccccc12 | x | x | 4% | x | x | 1%
CN(C)/C=C1/C(=O)N(c2ccc([N+](=O)[O-])cc2)N=C1c1ccccc1 | u | 6 | 8% | -13% | 9%[10 µM] | -11%
Clc1ccc(-c2cn3nc4c(nc3n2)CCCC4)cc1 | u | -10 | -3% | -7% | -62% | 0%
CNC(=O)CN1C(=O)c2cccc3cccc1c23 | u | -1 | 0% | -7% | -12% | -8%
CCC(CC)C1C(C#N)=C(N)Oc2n[nH]c(C)c21 (centres undefined) | -1% | -11 | -5% | -12% | -21% | -5%
O=C(NC(Cc1ccccc1)c1nc2ccccc2[nH]1)c1ccc(Cl)c([N+](=O)[O-])c1 (centres undefined) | -18% | -22 | 2% | 7.9µM* | -10%[10 µM] | 0%
CC1(C)c2ccccc2N2CC(=O)NC21/C=C/c1ccco1 (centres undefined) | -21% | 3 | -4% | u | 7%[0.074 µM] | 12%
O=C(Cc1ccccc1)NNc1ccc2ccccc2c1 | 25µM* | 0 | 6% | u | 19%[10 µM] | 2%
O=[N+]([O-])c1ccccc1NC(=S)N/N=C/c1ccc(O)c(O)c1 | 25µM* | -3 | 1% | u | -77% | -13%
N#Cc1c(N(CCO)CCO)nc(N)c2c(N)nc3c(c12)CC(=O)N3CC1CCCO1 (centres undefined) | u | -38* | -7% | -1%[9.22 µM] | 4%[10 µM] | -2%
COc1cc(-c2nc3sccn3c2Nc2c(C)cccc2C)ccc1O | x | x | -5% | x | x | 0.004µM*[quencher]
CC(C)(C)c1ccc(CN2N=Nc3ccccc3S2(=O)=O)cc1 | -28% | -49* | -19% | -10%[9.22 µM] | -47% | -2%
Cc1ccc(S(=O)(=O)N2c3ccccc3-c3c(ssc3=S)C2(C)C)cc1 | -20% | 5 | 0% | -12% | 17%[10 µM] | -16%
SMILES | JMJD2E inh | Coupling enz | TRb-SRC2 inh | HTT aggregate | HTT cytoprotect | TR SRC2 fluor cs
CC1=C(C(=O)Nc2ccc(C)cc2C)C(c2sccc2C)n2ncnc2N1 (centres undefined) | x | x | 4% | x | x | 2%
CCCCN(C)CCNC(=O)C1CCN(c2nc3ccc(CC)cc3s2)CC1 | x | x | 7% | x | x | -3%
O=C1C=CC2=C3c4cc(O)c(O)cc4C[C@@]3(O)COC2=C1 | 16µM* | -9 | -18% | x | u | 14%
COc1ccc(-c2noc(CC(=O)N(C)c3cc(Cl)c(OC)cc3OC)n2)cc1 | x | x | -1% | x | x | -2%
Cc1ccc(NC(=O)Cc2coc3ccc(C(C)C)cc23)cc1Cl | x | x | -28%[53 µM] | x | x | 0.16µM*[quencher]
CCC1=C2CC[C@H]3C(=O)N(c4ccccc4)C(=O)[C@H]3[C@H]2[C@@]2(Cc3ccccc3)C(=NCCc3c[nH]c4ccccc34)OC(=O)N2C1=O | 1% | 1 | 2% | x | -8% | -4%
CC(=O)Nc1ccc(S(=O)(=O)N2CCc3nc(-c4ccccc4)c4c(c3C2)CO[C@@H](C)C4)cc1 | -9%[11.4 µM] | 0 | -3%[11.2 µM] | x | -27%[10 µM] | -6%[11.2 µM]
O=c1c2cc(Br)ccc2nc(-c2ccc([N+](=O)[O-])cc2)n1O | 5% | -5 | -7% | 11µM* | -108% | -6%
CCN(CC)S(=O)(=O)c1cccc2cccnc12 | 11% | -4 | 2% | -14% | 18% | 2%
O=C1/C(=C/c2ccco2)SC(=S)N1CC1CCCO1 (centres undefined) | 11µM* | -13 | -7% | -8%[9.22 µM] | 12%[10 µM] | 2%
CCN(Cc1ccccc1)Cc1c(O)ccc2c(=O)c(-c3ccc(Cl)cc3)coc12 | x | x | 4% | x | x | -2%
Cc1ccc2c(c1)C(=O)OC2=O | x | x | 13%[201 µM] | x | x | 2%[201 µM]
CCCCC(CC)CNC(=O)CN(C)S(=O)(=O)c1ccc2c(c1)c(=O)n(C)c(=O)n2C (centres undefined) | x | x | 6% | x | x | 3%
Cc1oc(-c2ccccc2F)nc1CSCC(=O)NCCc1ccccc1 | x | x | -28% | x | x | 0.13µM*[quencher]
CCn1c(C)cc(/C=C2/NC(=O)N(CC(=O)Nc3cccc(C)c3)C2=O)c1C | 22µM* | 0 | 2% | 10% | 5%[10 µM] | 3%
COc1cccc(N=Nc2c(N)[nH]n3c(=O)cc(-c4ccccc4)nc23)c1 | -4% | 5 | -1% | 10µM* | -77% | -4%
CCN1C=C(Cc2ccccc2C)C2=C(C1)C(c1ccccc1C)C(C#N)=C(N)O2 (centres undefined) | u | -6 | u | 6% | -21% | 45µM*[fluorescent]
CN1CCN(C(c2ccccn2)c2cc(Cl)c3cccnc3c2O)CC1 (centres undefined) | 25µM* | -7 | -2% | u | -124% | -1%
